# Activity calls are given as the source filed them.
# Experiments:
# [1] = target: NADPH oxidase 4 (Homo sapiens) (UniProt Q9NPH5); experiment: NOX4-dependent H2O2 signal modulators, primary screen, NOX inhibitor project, cell-based, HEK293-NOX4, tetracycline-induced, Amplex Red fluorescence (AID 1160); details: 45 min, higher = more signal, called active from +8 up or from −8 down
# [2] = target: NADPH oxidase 5 (Homo sapiens) (UniProt Q96PH1); experiment: NOX5-dependent H2O2 signal modulators, primary screen, NOX inhibitor project, cell-based, HEK293-NOX5, Amplex Red fluorescence (AID 1161); details: HEK293-NOX5, ionomycin, 45 min, higher = more signal
# [3] = A549 cell viability effects, profiling panel, calcein-AM fluorescence, 48 h, basal (AID 1162); details: higher = more signal; note: test concentration not given here
# [4] = adipocyte viability effects, profiling panel, cell-based, 3T3-L1 adipocytes, calcein-AM fluorescence, 48 h, basal (AID 1163); details: 3T3-L1 adipocytes viability, higher = more signal; note: test concentration not given here
# [5] = HepG2 cell viability effects, profiling panel, calcein-AM fluorescence, 48 h, basal (AID 1164); details: higher = more signal; note: test concentration not given here
# [6] = MM1S cell viability effects, profiling panel, calcein-AM fluorescence, 48 h, basal (AID 1165); details: higher = more signal;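 note: viability of MM1S multiple myeloma cells under basal unstimulated conditions; test concentration not given here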
# [7] = basal RPMI8226 viability, no added stimulus, profiling panel, cell-based, calcein-AM fluorescence, 48 h, PK04 Diversity Set (AID 1166); details: RPMI8226 myeloma viability, higher = more signal;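 note: cells grown under basal conditions without added stimulus; test concentration not given here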
# [8] = basal HepG2 mitochondrial membrane potential changes, profiling panel, cell-based, JC-1 fluorescence, 24 h, 100 nL compound (AID 1167); details: higher = more signal; note: test concentration not given here
# [9] = basal 3T3-L1 adipocyte mitochondrial potential changes, profiling panel, cell-based, JC-1 fluorescence, 3T3-L1 adipocytes, 24 h, 100 nL compound (AID 1168); details: JC-1 mitochondrial fluorescence, higher = more signal, called active from +8 up or from −8 down; note: test concentration not given here
# [10] = basal RPMI8226 mitochondrial membrane potential changes, profiling panel, cell-based, JC-1 fluorescence, 24 h, 100 nL compound (AID 1169); details: RPMI8226 myeloma, JC-1 mitochondrial potential fluorescence, higher = more signal; note: test concentration not given here
# [11] = basal MM1S mitochondrial membrane potential changes, profiling panel, cell-based, JC-1 fluorescence, 24 h, 100 nL compound (AID 1170); details: higher = more signal; note: test concentration not given here
# [12] = A549 lung cancer cell viability effects, profiling panel, resazurin fluorescence, 24 h, PK04 Diversity Set (AID 1171); details: higher = more signal, called active from +8 up or from −8 down; note: test concentration not given here
# [13] = HepG2 liver cancer cell viability effects, profiling panel, resazurin fluorescence, 24 h, PK04 Diversity Set (AID 1172); details: higher = more signal; note: test concentration not given here
# [14] = basal S. cerevisiae growth modulation, no modifier, primary screen, OD600, strain BY4716, 24 h, basal condition (AID 1173); details: OD600, 24 h, higher = more signal, called active from +8 up or from −8 down
# [15] = MM1S myeloma cell viability, profiling panel, resazurin fluorescence, basal, 24 h, PK04 Diversity Set (AID 1174); details: higher = more signal, called active from +8 up or from −8 down;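 note: MM1S multiple myeloma cell line; test concentration not given here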
# [16] = target: Dihydroorotate dehydrogenase (quinone), mitochondrial (Plasmodium falciparum (isolate 3D7)) (UniProt Q08210); experiment: PfDHODH enzyme inhibitors, primary screen, biochemical, C-terminal His tag, absorbance 600 nm (AID 1175); details: DCIP absorbance 600 nm, higher = more signal, called active from +8 up or from −8 down;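 note: recombinant parasite enzyme with a five histidine tag at its C terminus; test concentration not given here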
# [17] = S. cerevisiae RM11-1a growth modifiers, primary screen, strain RM11-1a, OD600, basal, 24 h (AID 1177); details: OD600, 24 h, higher = more signal, called active from +8 up or from −8 down;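 note: cultures grown under basal conditions with no added stressor; test concentration not given here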
# [18] = E. coli acrAB mutant growth effects, primary screen, E. coli filamentation inducers, strain DRC39, OD650, 24 h (AID 1178); details: higher = more signal, called active from +8 up or from −8 down;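 note: growth measured as culture turbidity by optical density at 650 nm; test concentration not given here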
# [19] = E. coli acrAB mutant growth effects, primary screen, E. coli filamentation inducers, strain DRC39, OD650, 48 h (AID 1179);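 note: screen aims at cell division blockers that make cells filament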; details: E. coli DRC39 delta-acrAB growth, higher = more signal, called active from +8 up or from −8 down
# [20] = RPMI8226 myeloma cell viability, profiling panel, resazurin fluorescence, basal, 24 h, PK04 Diversity Set (AID 1180); details: higher = more signal;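 note: RPMI8826 multiple myeloma cell line at 5000 cells per well; test concentration not given here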
# Chain of NADPH oxidase 5 (Homo sapiens) (Q96PH1 whole entry, looked up): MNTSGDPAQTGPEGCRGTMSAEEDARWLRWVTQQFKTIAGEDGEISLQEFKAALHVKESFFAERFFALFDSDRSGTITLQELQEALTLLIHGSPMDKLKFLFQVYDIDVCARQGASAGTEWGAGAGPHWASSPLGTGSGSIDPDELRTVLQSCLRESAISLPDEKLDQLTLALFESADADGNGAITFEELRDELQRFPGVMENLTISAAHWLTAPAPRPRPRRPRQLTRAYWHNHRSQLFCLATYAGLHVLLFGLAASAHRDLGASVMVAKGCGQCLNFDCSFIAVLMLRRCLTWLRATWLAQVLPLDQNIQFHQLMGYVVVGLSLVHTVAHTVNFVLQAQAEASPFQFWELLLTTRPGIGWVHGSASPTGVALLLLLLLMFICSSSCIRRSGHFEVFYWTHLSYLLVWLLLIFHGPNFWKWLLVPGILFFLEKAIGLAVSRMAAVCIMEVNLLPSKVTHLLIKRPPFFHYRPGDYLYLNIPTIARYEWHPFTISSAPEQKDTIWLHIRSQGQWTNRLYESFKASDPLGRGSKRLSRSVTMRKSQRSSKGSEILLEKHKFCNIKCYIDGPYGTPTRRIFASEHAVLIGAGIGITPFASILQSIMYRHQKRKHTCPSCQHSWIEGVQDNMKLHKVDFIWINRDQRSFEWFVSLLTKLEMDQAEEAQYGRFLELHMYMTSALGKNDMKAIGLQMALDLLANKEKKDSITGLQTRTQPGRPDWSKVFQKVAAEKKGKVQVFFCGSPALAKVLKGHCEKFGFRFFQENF
# Chain of NADPH oxidase 4 (Homo sapiens) (Q9NPH5 whole entry, looked up): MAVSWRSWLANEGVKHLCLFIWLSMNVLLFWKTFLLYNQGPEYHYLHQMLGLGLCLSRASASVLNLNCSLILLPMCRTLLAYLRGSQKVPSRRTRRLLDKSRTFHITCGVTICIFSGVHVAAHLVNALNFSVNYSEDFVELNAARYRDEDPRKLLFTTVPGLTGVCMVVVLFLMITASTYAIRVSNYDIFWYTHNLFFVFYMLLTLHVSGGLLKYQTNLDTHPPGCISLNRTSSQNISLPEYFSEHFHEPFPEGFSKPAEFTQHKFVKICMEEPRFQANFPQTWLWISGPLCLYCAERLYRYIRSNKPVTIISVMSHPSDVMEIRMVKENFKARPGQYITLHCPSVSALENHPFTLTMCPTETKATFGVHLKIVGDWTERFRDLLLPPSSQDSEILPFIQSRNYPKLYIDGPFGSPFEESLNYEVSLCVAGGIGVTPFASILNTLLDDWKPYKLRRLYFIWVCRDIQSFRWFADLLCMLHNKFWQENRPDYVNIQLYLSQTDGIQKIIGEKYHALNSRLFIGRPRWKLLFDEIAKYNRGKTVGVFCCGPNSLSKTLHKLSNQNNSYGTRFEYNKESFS
# Chain of Dihydroorotate dehydrogenase (quinone), mitochondrial (Plasmodium falciparum (isolate 3D7)) (Q08210 whole entry, looked up): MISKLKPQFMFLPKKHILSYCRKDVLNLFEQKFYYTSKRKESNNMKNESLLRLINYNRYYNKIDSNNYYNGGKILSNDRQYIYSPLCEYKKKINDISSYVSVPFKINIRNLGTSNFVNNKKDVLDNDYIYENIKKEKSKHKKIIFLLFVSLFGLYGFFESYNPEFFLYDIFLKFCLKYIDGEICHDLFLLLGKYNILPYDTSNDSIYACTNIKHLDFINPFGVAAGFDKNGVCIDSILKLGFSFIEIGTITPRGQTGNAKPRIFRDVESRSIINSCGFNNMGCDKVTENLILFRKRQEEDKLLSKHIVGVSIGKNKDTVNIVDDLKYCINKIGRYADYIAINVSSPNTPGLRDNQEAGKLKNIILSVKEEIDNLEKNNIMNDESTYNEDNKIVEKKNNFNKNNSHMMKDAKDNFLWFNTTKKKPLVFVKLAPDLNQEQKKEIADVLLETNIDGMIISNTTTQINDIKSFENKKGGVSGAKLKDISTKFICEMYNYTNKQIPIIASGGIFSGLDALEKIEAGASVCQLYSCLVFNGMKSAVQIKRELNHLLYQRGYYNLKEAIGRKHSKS
SMILES,z-score [1],z-score [2],z-score [3],z-score [4],z-score [5],z-score [6],z-score [7],z-score [8],z-score [9],z-score [10],z-score [11],z-score [12],z-score [13],z-score [14],z-score [15],composite z-score [16],z-score [17],z-score [18],z-score [19],z-score [20]
CN1C=C(C(=O)OCCS(C)(=O)=O)C(C(=O)OCCS(C)(=O)=O)=CC(CCCO)=CC1c1cccs1 (stereo not given),0.858 (inactive),0.0246,2.6,0.778,0.615,0.175,-0.249,1.9,1.93 (inactive),0.0813,0.885,0.776 (inactive),0.666,-3.06 (inactive),1.07 (inactive),-4.08 (inactive),-1.01 (inactive),1.26 (inactive),0.676 (inactive),0.602
COc1ccc(CCNC(=O)[C@@]2(Sc3ccc(C)cc3)CC(=O)N(Cc3ccccc3)[C@@H]2c2ccc(CO)cc2I)cc1,-1.14 (inactive),1.78,0.648,1.14,-0.46,-1.78,-2.05,1.17,0.0695 (inactive),-0.861,-1.3,1.28 (inactive),0.278,-1.92 (inactive),-2.26 (inactive),0.341 (inactive),0.893 (inactive),0.361 (inactive),-0.0855 (inactive),-1.5
C=C(COC)C(=O)CC[C@H](OC(=O)c1cccnc1)c1cccc(OCCO)c1,0.743 (inactive),-1.3,0.18,1.13,-1.38,-3.32,-0.941,0.872,0.984 (inactive),-0.169,-0.615,0.633 (inactive),0.282,-0.221 (inactive),0.839 (inactive),-0.236 (inactive),1.61 (inactive),1.09 (inactive),0.757 (inactive),-0.581
C=CC[C@]1(C(=O)N(C)C)N=C(c2ccc(OCCCO)cc2)O[C@H]1c1ccccc1CN=[N+]=[N-],0.653 (inactive),-1.25,0.937,0.988,1.18,-1.17,-0.862,2.11,0.0328 (inactive),-0.942,-0.587,1.26 (inactive),0.481,-1.26 (inactive),0.838 (inactive),-0.0916 (inactive),-0.197 (inactive),1.53 (inactive),0.442 (inactive),0.747
CCCCCN1CC=CC23O[C@@H]4/C=C\CCC(C)OC(=O)C4[C@H]2C(=O)N(CCO)[C@@H]3C1=O (stereo not given in full),-0.354 (inactive),2.5,0.414,2.4,0.277,2.91,-0.245,0.419,1.74 (inactive),0.791,1.17,0.095 (inactive),0.355,-0.734 (inactive),1.32 (inactive),0.0255 (inactive),0.121 (inactive),1.34 (inactive),1.11 (inactive),1.22
C=CC[C@@]1(C(=O)NCc2ccccc2)N=C(c2ccc(OCCCO)cc2)O[C@@H]1c1ccccc1,0.956 (inactive),-1.14,-0.506,0.791,-1.01,-2.93,-4.46,0.0411,1.84 (inactive),-1.23,0.199,0.0074 (inactive),0.547,-2.16 (inactive),-0.47 (inactive),-0.904 (inactive),-1.23 (inactive),0.254 (inactive),-0.124 (inactive),-1.48
CC(=O)OC(C/C=C\B1OC(C)(C)C(C)(C)O1)c1ccccc1 (stereo not given),0.478 (inactive),-2.94,2.43,0.554,0.467,0.345,0.0422,2.03,2.31 (inactive),-0.457,0.962,0.273 (inactive),0.518,-2.1 (inactive),1.14 (inactive),0.339 (inactive),-4.44 (inactive),1.5 (inactive),0.57 (inactive),0.157
COCCCNC(=O)[C@@]1(CCS(=O)(=O)c2ccccc2)N=C(c2ccc(OCCCO)cc2)O[C@H]1c1ccccc1CN=[N+]=[N-],-0.383 (inactive),-0.497,1,2.66,-0.0301,0.872,-0.532,1.02,0.164 (inactive),-0.866,0.175,0.0658 (inactive),-0.404,-0.938 (inactive),1.21 (inactive),-1.02 (inactive),-1.49 (inactive),1.4 (inactive),0.502 (inactive),0.846
C=CCOC(=O)[C@H]1[C@@H]2C(=O)O[C@@H](c3ccccc3)[C@@H](c3ccccc3)N2[C@@H](c2ccc(OCCOC(=O)[C@H]3C[C@H]4C(=O)N5CCC[C@H]5C(=O)N4[C@H]3c3cccc(OCCO)c3)cc2)[C@]12C(=O)Nc1ccccc12,1.57 (inactive),1.43,0.552,1.19,-0.588,-1.73,0.791,-0.558,0.569 (inactive),-0.585,-0.673,0.601 (inactive),0.0928,0.22 (inactive),1.26 (inactive),0.493 (inactive),1.16 (inactive),0.971 (inactive),0.184 (inactive),1.37
COC(=O)c1c(CC[C@@H](CO)NC(=O)Nc2ccc(OC)cc2)oc(C(=O)Cc2ccccc2)c1C(=O)OC,0.649 (inactive),-2.22,-1.27,1.01,-0.255,-0.581,0.141,-0.115,0.695 (inactive),-0.204,0.212,0.367 (inactive),-0.325,-2.3 (inactive),0.955 (inactive),-1.09 (inactive),1.22 (inactive),1.46 (inactive),0.987 (inactive),0.173
COCCOC(=O)N1C(=O)[C@@]2(c3ccccc31)[C@H](C(=O)Nc1nc3ccccc3s1)[C@H]1C(=O)O[C@H](c3ccccc3)[C@H](c3ccccc3)N1[C@@H]2c1ccc(O)cc1,-0.395 (inactive),1.28,0.751,0.471,-1.49,-3.26,-3.76,-3.44,1.01 (inactive),-1.05,-1.87,0.35 (inactive),0.148,2.4 (inactive),-1.22 (inactive),-2.63 (inactive),4.4 (inactive),1.23 (inactive),1.84 (inactive),-0.898
CC(C)C(CO)N1C(=O)[C@@H]2C3C(=O)OCCC/C=C\[C@H]3OC23C=CCN(C(C)C)C(=O)[C@@H]13 (stereo not given in full),0.527 (inactive),1.56,0.136,0.492,-0.345,0.239,-0.0156,0.271,-0.0599 (inactive),-0.524,1.05,0.735 (inactive),0.997,-0.953 (inactive),0.814 (inactive),-0.848 (inactive),-1.36 (inactive),1.66 (inactive),1.26 (inactive),1.53
[N-]=[N+]=Nc1ccccc1[C@H]1OC(c2ccc(OCCCO)cc2)=N[C@@]1(Cc1ccccc1)C(N)=O,0.363 (inactive),-0.45,-0.297,1.26,0.13,-3.09,-3.37,0.912,3.11 (inactive),-1.05,-1.45,-1.6 (inactive),0.0234,-1.69 (inactive),-1.29 (inactive),-0.227 (inactive),0.401 (inactive),2.24 (inactive),1.45 (inactive),-1.96
COCCOC(=O)N1C(=O)[C@@]2(c3cc(C#CC4(O)CCCCCC4)ccc31)[C@H](C(=O)NC[C@H](O)c1ccccc1)[C@H]1C(=O)O[C@H](c3ccccc3)[C@H](c3ccccc3)N1[C@@H]2c1ccccc1OCCO,-0.729 (inactive),0.85,0.463,1.76,-1.41,-3.26,-3.76,-1.3,0.951 (inactive),-0.939,-1.75,-0.0869 (inactive),-0.0252,1.26 (inactive),-1.35 (inactive),0.811 (inactive),3.05 (inactive),0.634 (inactive),1.05 (inactive),-1.93
COCCCNC(=O)[C@@]1(Cc2ccccc2)N=C(c2ccc(OCCCO)cc2)O[C@H]1c1ccccc1N=[N+]=[N-],0.523 (inactive),-1.57,-0.622,1.95,-0.121,-1.67,-4.02,1.12,2.93 (inactive),-1.1,-0.433,-1.83 (inactive),0.357,0.346 (inactive),-1.13 (inactive),1.37 (inactive),2.42 (inactive),1.22 (inactive),0.18 (inactive),-2.12
C=CCNC(=O)[C@@H]1[C@H]2C(=O)O[C@H](c3ccccc3)[C@H](c3ccccc3)N2[C@H](c2ccc(O)cc2)[C@@]12C(=O)Nc1ccccc12,-1.9 (inactive),-1.37,0.106,2.33,0.869,0.306,-2.6,-0.581,0.889 (inactive),-0.824,1.31,0.679 (inactive),-0.696,-0.146 (inactive),0.634 (inactive),-0.132 (inactive),0.87 (inactive),0.874 (inactive),0.634 (inactive),0.812

# — PubChem BioAssay
